Counter-ions that a name gives are not always drawn.

The subject of the assay is OVCAR4. Kind of assay: Euclidean distance of Cell Painting phenotypic profile (signed KS, 77 features) to DMSO centroid (dimensionless distance); 5 or 10 uM (library dependent); higher = stronger phenotypic change vs DMSO (phenoactivity). As to conditions: 48 h. Summed up:
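Five cancer lines and a healthy fibroblast line received library compounds at 10 or 5 uM (library-dependent, 0.1% DMSO final) for 48 h. Stained cells were imaged confocally at 20X (9 fields/well). Harmony extracted 77 features, each scored as a signed Kolmogorov-Smirnov statistic against same-plate vehicle wells. Profiles were plate-position corrected, correlation-weighted and replicate-averaged at the top dose. Phenoactivity is the Euclidean distance from each profile to the median vehicle profile.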
In turn, `Cc1cc(Nc2nc(N[C@@H](C)c3ccc(F)cc3)c(C#N)cc2F)n[nH]1` registered an Euclidean distance of 2.77.
`CC1(C)S[C@@H]2[C@H](NC(=O)[C@H](N)c3ccc(O)cc3)C(=O)N2[C@H]1C(=O)O` [Amoxicillin Sodium] registered an Euclidean distance of 1.78.
`CONC(=O)Nc1ccc(-c2sc3c(c2CN(C)C)c(=O)n(-c2ccc(OC)nn2)c(=O)n3Cc2c(F)cccc2F)cc1` [Relugolix]: the Euclidean distance was found to be 1.3.
For `CCCCCCCCN=C(N)NC(N)=NCc1ccc(Cl)c(Cl)c1` [Olanexidine Hydrochloride semihydrate] the value was 5.78; for `N[C@@H](CC(=O)O)C(=O)O` [L-aspartic Acid], 1.44; for `O=C(c1ccc(F)c(F)c1Nc1ccc(I)cc1F)N1CC(O)([C@@H]2CCCCN2)C1` [Cobimetinib (GDC-0973. RG7420)], 2.85.
With `CN(C)CCN1C(=O)c2cccc3cc(N)cc(c23)C1=O` [Amonafide] the figure was 3.48; with `Nc1nc(NC2CC2)c2ncn([C@H]3C=C[C@@H](CO)C3)c2n1` [Abacavir sulfate], 1.74; with `CC(C)(C)NCC(O)c1ccc(O)c(CO)c1` (centres undefined) [Salbutamol Sulfate], 1.78.
For `CCOc1cc(N)c([N+](=O)[O-])cc1C(=O)NC1CCN(CC2CC=CCC2)CC1` (centres undefined) [Cinitapride Hydrogen Tartrate] the value was 1.57.
`CN1CCC(=C2c3ccccc3CCc3cccnc32)CC1` [Azatadine dimaleate] displayed an Euclidean distance of 1.44.
For `O=C1c2ccc(Nc3ccc(F)cc3F)cc2CCc2ccc(OC[C@H](O)CO)cc21` [Skepinone-L], the Euclidean distance stood at 1.31.
With `CCc1nc(C(N)=O)c(Nc2ccc(N3CCC(N4CCN(C)CC4)CC3)c(OC)c2)nc1NC1CCOCC1` [Gilteritinib (ASP2215)] the figure was 2.89; with `O=C(O)c1cc(=O)c2ccccc2o1` [Chromocarb], 0.727.
With `CCCCCCCCCCCCCCCCCCOCC(O)CO` (centres undefined) [Batyl alcohol] the figure was 0.921; with `CC(C)c1nc(CN(C)C(=O)N[C@H](C(=O)N[C@@H](Cc2ccccc2)C[C@H](O)[C@H](Cc2ccccc2)NC(=O)OCc2cncs2)C(C)C)cs1` [Ritonavir], 1.77; with `CSc1nc2cc(Cl)c(Oc3cccc(Cl)c3Cl)cc2[nH]1` [Triclabendazole], 0.772.
With `CCNC(=O)[C@@H]1CCCN1C(=O)[C@H](CCCNC(=N)N)NC(=O)[C@H](CC(C)C)NC(=O)[C@@H](CC(C)C)NC(=O)[C@H](Cc1ccc(O)cc1)NC(=O)[C@H](CO)NC(=O)[C@H](Cc1c[nH]c2ccccc12)NC(=O)[C@H](Cc1c[nH]cn1)NC(=O)[C@@H]1CCC(=O)N1` [Leuprolide Acetate] the figure was 0.971.
As to `CC(=O)Oc1ccc(C(c2ccc(OC(C)=O)cc2)c2ccccn2)cc1` [Bisacodyl], the Euclidean distance came to 1.41.
`O=C(CCc1ccc(O)cc1)c1c(O)cc(O)cc1O` [Phloretin]: the Euclidean distance was found to be 0.792.
`CC1(C)S[C@@H]2[C@H](NC(=O)[C@H](N)c3ccccc3)C(=O)N2[C@H]1C(=O)O` [Ampicillin Trihydrate] registered an Euclidean distance of 1.53.
For `OC(CCN1CCCC1)(c1ccccc1)C1CCCCC1` (centres undefined) [Procyclidine HCl] the value was 0.869; for `CCN1C(=O)NC(c2ccccc2)C1=O` (centres undefined) [Ethotoin], 1.28.
With `NCCCCCNCC12CC3CC(CC(C3)C1)C2` [IEM 1754 dihydrobroMide] the figure was 0.664; with `CCN(CC)CC(=O)Nc1c(C)cccc1C` [Lidocaine hydrochloride], 1.35.
The molecule `O=C1c2c(O)cccc2Cc2cccc(O)c21` [Dithranol] returned an Euclidean distance of 2.04.
With `Cc1ccc(/C(=C\CN2CCCC2)c2cccc(/C=C/C(=O)O)n2)cc1` [Acrivastine] the figure was 1.02; with `C=C(C)[C@@H]1CC[C@]2(CO)CC[C@]3(C)[C@H](CC[C@@H]4[C@@]5(C)CC[C@H](O)C(C)(C)[C@@H]5CC[C@]43C)[C@@H]12` [Betulin], 1.1.
With `COc1ccc2[nH]cc(CCNC(C)=O)c2c1` [Melatonin] the figure was 0.982; with `CO/N=C(\C(=O)N[C@@H]1C(=O)N2C(C(=O)OCOC(=O)C(C)(C)C)=C(/C=C\c3scnc3C)CS[C@H]12)c1csc(N)n1` [Cefditoren Pivoxil], 1.5.
`N=C(N)c1ccc(N=NNc2ccc(C(=N)N)cc2)cc1` [Diminazene Aceturate] displayed an Euclidean distance of 0.868.
With `CN[C@H](CC(C)C)C(=O)N[C@H]1C(=O)N[C@@H](CC(N)=O)C(=O)N[C@H]2C(=O)N[C@H]3C(=O)N[C@H](C(=O)N[C@H](C(=O)O)c4cc(O)cc(O)c4-c4cc3ccc4O)[C@H](O)c3ccc(c(Cl)c3)Oc3cc2cc(c3O[C@@H]2O[C@H](CO)[C@@H](O)[C@H](O)[C@H]2O[C@H]2C[C@](C)(N)[C@H](O)[C@H](C)O2)Oc2ccc(cc2Cl)[C@H]1O` [Vancomycin HCl] the figure was 0.795; with `CC(C)c1c(C(=O)Nc2ccccc2)c(-c2ccccc2)c(-c2ccc(F)cc2)n1CC[C@@H](O)C[C@@H](O)CC(=O)O` [atorvastatin], 1.24.
With `C[C@@H]1CC(=O)NN=C1c1ccc(NN=C(C#N)C#N)cc1` [Levosimendan] the figure was 0.625; with `CCN1CCCC1CNC(=O)c1cc(S(=O)(=O)CC)c(N)cc1OC` (centres undefined) [Amisulpride], 1.01; with `NS(=O)(=O)NCCNc1nonc1/C(=N/O)Nc1ccc(F)c(Br)c1`, 0.884.
For `CCCCOCCOCCOCc1cc2c(cc1CCC)OCO2` [Piperonyl butoxide] the value was 1.04; for `CCN(CC)CCNC(=O)c1ccc(N)cc1` [Procainamide HCl], 1.07; for `CN1[C@@H]2CC[C@H]1C[C@@H](OC(c1ccccc1)c1ccccc1)C2` [Benztropine mesylate], 1.21.

For the origin of these results see the supplement of paper PMC10127200.
